Active and inactive are the calls of the source. Unless noted, how the calls were made is not given here.
Assays:
[1] = anti-His antibody binders, primary screen, artefact control for SMM control protein annotation, biochemical, small-molecule microarray, 635 nm fluorescence (AID 1128); settings: anti-His Alexa647 antibody binding, higher = more signal;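 further: score merges feature fluorescence with signal-to-noise for each printed compound spot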
[2] = tested on: Human papillomavirus type 1a E7 protein (residues 1-88); assay: HPV1a E7 small-molecule binders, primary screen, biochemical, small-molecule microarray, residues 1-88, 635 nm (AID 1129); settings: small-molecule microarray binding, fluorescence 635 nm; higher = more signal
[3] = target: Focal adhesion kinase 1 (Homo sapiens) (UniProt Q05397); assay: small-molecule microarray binders of FAK, primary screen, biochemical, 635/667 nm fluorescence, BSA, DTT (AID 1130); settings: PTK2 binding, 635 nm fluorescence, higher = more signal;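 further: composite of spot emission at 667 nm and signal to noise over triplicate slides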
Chain of Focal adhesion kinase 1 (Homo sapiens) (Q05397 whole entry, looked up): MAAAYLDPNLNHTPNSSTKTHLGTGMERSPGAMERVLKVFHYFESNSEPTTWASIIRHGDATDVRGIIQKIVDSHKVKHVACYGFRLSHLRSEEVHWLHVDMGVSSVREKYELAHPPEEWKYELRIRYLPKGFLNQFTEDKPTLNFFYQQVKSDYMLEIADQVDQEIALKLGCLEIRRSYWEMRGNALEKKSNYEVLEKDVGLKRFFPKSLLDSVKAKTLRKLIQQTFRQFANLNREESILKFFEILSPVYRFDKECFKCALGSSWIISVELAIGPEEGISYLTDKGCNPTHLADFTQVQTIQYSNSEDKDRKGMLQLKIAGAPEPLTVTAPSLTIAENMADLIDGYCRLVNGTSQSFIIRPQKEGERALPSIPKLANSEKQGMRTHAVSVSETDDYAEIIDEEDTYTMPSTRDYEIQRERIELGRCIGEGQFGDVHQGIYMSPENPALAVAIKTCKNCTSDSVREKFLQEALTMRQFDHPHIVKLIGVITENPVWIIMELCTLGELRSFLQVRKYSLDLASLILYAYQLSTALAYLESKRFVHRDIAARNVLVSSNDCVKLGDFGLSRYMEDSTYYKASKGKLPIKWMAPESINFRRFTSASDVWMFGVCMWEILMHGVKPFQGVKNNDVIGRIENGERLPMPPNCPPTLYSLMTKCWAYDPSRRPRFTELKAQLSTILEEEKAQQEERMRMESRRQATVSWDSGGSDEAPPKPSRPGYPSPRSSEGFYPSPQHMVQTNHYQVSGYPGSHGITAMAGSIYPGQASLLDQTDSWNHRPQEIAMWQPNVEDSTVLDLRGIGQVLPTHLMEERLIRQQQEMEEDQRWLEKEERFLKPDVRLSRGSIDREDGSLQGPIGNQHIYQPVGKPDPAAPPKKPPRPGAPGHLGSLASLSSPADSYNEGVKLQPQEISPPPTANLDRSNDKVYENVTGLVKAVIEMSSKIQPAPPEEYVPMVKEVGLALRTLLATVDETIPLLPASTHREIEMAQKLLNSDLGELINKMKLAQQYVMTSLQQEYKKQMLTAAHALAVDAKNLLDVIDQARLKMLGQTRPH

[4] = tested on: Fibrinogen (Alexa647-labelled); assay: fibrinogen binders on compound microarrays, profiling panel, artefact control for SMM control-protein annotation, biochemical, small-molecule microarray, 635/667 nm fluorescence (AID 1131); settings: fibrinogen-A647 binding fluorescence, higher = more signal;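 further: z-score merges 667 nm fluorescence with per-spot signal-to-noise over triplicate slides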
[5] = target: Follistatin (Homo sapiens) (UniProt P19883); assay: follistatin binders on small-molecule microarrays, primary screen, biochemical, small-molecule microarray, 635/667 nm fluorescence (AID 1132); settings: FST binding, 635 nm fluorescence, higher = more signal
Chain of Follistatin (Homo sapiens) (P19883 whole entry, looked up): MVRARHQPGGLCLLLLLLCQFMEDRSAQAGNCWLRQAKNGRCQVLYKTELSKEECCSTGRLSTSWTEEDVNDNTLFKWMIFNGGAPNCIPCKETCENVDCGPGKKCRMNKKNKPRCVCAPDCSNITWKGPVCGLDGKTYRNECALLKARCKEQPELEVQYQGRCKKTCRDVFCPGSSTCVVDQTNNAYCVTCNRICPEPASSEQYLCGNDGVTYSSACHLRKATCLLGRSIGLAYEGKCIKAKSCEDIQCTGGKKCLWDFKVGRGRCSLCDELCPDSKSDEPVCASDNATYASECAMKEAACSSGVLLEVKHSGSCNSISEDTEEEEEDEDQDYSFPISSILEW

[6] = target: Fibroblast growth factor 2 (Homo sapiens) (UniProt P09038); assay: FGF2 binders on small-molecule microarrays, primary screen, biochemical, small-molecule microarray, 635/667 nm fluorescence (AID 1133); settings: small-molecule microarray binding, FGF2, fluorescence 635/667; higher = more signal
Chain of Fibroblast growth factor 2 (Homo sapiens) (P09038 whole entry, looked up): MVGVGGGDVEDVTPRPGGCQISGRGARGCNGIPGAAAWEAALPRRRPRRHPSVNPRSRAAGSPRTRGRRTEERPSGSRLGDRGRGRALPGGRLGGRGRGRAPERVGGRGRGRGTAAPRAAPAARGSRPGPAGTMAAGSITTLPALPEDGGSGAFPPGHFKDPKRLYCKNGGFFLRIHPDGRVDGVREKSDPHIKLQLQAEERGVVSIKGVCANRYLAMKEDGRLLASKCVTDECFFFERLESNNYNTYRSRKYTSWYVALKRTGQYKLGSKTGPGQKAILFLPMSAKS

[7] = mitochondrial membrane potential change in A549 cells, profiling panel, cell-based, JC-1 fluorescence, basal, 24 h, 100 nL (AID 1138); settings: higher = more signal;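 further: A549 lung adenocarcinoma cells under basal conditions with no added stimulus; test concentration not given here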
Lefty1 = Lefty1 binders on small-molecule microarrays, primary screen, biochemical, small-molecule microarray, 635/667 nm fluorescence (AID 1139); settings: small-molecule microarray binding, fluorescence 635/667; higher = more signal
[8] = tested on: wheat germ agglutinin (Triticum aestivum), Alexa647-labelled; assay: wheat germ agglutinin binders on compound microarrays, profiling panel, artefact control for SMM control-protein annotation, biochemical, small-molecule microarray, 635/667 nm fluorescence (AID 1140); settings: WGA-A647 binding, 635 nm fluorescence, higher = more signal;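 further: score merges 667 nm feature emission with signal to noise over triplicate slides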
[9] = target: Luciferin 4-monooxygenase (Photinus pyralis) (UniProt P08659); assay: firefly luciferase enzyme inhibitors, primary screen, biochemical, luminescence, purified enzyme, 2006 set (AID 1141); settings: SteadyGlo luminescence, 30 min, higher = more signal, called active from +8 up or from −8 down;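 further: cell-free assay with purified firefly luciferase at 100 ng per well in PBS; test concentration not given here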
Chain of Luciferin 4-monooxygenase (Photinus pyralis) (P08659 whole entry, looked up): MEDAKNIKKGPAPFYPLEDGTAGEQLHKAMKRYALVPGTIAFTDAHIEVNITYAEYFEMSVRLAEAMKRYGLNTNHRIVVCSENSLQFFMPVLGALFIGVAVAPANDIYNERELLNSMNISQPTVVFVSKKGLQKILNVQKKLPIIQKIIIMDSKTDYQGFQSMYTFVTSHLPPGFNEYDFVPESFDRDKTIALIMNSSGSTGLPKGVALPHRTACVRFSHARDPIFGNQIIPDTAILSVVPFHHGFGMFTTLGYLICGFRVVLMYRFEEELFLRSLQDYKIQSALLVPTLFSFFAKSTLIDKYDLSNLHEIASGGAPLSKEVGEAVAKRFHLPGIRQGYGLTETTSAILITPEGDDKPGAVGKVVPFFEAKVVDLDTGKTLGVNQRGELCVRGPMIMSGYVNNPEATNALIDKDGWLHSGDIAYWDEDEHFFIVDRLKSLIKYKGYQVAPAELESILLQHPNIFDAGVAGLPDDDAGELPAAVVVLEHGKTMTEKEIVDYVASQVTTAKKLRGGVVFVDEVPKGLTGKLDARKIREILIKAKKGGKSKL

[10] = tested on: Wnt5a (protein binding on small-molecule microarray); assay: Wnt5a binders on small-molecule microarray, primary screen, biophysical, 635/667 nm fluorescence (AID 1142); settings: 635 nm fluorescence, higher = more signal;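 further: fluorescence read at 667 nm with signal to noise per printed feature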
[11] = cell viability in Huh7 cells, primary screen, cytotoxicity control for HCV replication inhibitor project, CellTiter-Glo luminescence, basal, 48 h (AID 1143); settings: Huh7 HCV replicon, higher = more signal, called active from +8 up or from −8 down;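 further: Huh7 hepatoma cells carrying a hepatitis C replication reporter with no stimulus; test concentration not given here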
[12] = P. aeruginosa biofilm formation inhibitors, primary screen, PAO1 strain, BacTiter-Glo luminescence, LB-PBS (AID 1144); settings: 12 h, higher = more signal
[13] = CREB reporter modulators without forskolin, primary screen, cell-based, PC12, CRE-LacZ reporter, unstimulated (AID 1145); settings: no forskolin, luminescence, 4.5 h, higher = more signal, called active from +8 up or from −8 down
[14] = CREB reporter modulators under forskolin, primary screen, cell-based, PC12, CRE-LacZ reporter, forskolin-stimulated (AID 1146); settings: luminescence, 4.5 h, higher = more signal, called active from +8 up or from −8 down;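 further: PC12 cells with 6xCRE LacZ reporter stimulated by forskolin 10 µM; beta-galactosidase reporter signal reflecting CREB driven transcription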
[15] = target: Streptavidin (Streptomyces avidinii) (UniProt P22629); assay: streptavidin binders on small-molecule microarray, primary screen, artefact control for SMM compound annotation, biophysical, 635/667 nm fluorescence (AID 1147); settings: streptavidin binding, higher = more signal;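 further: signal reflects streptavidin binding to arrayed compounds as a control protein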
Chain of Streptavidin (Streptomyces avidinii) (P22629 whole entry, looked up): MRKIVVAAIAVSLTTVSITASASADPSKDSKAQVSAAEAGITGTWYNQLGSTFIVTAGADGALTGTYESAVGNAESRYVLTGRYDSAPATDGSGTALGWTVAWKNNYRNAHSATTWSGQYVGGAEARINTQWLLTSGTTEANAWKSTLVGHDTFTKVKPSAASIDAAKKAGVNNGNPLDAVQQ

[16] = small-molecule binders of probe aInhba, primary screen, biochemical, small-molecule microarray, 635/667 nm fluorescence (AID 1148); settings: higher = more signal;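 further: score merges 667nm spot fluorescence with signal-to-noise for antibody binding to printed compounds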
Torsin-1A (Homo sapiens) [17] = target: Torsin-1A (Homo sapiens) (UniProt O14656); assay: torsin A binders from cell lysate, primary screen, small-molecule microarray, wild-type, 635/667 nm (AID 1149); settings: COS7 hTOR1A-WT lysate, 635 nm fluorescence, higher = more signal
Chain of Torsin-1A (Homo sapiens) (O14656 whole entry, looked up): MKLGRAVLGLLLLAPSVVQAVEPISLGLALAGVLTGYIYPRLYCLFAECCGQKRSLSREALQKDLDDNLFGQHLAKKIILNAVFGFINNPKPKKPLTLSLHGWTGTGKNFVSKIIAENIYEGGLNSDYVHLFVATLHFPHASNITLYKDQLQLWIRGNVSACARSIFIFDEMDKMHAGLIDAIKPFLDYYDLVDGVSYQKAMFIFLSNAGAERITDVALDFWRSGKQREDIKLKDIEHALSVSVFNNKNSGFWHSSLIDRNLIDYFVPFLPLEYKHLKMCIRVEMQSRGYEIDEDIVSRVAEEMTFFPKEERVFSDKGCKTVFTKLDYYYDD

Torsin-1A (Homo sapiens) [18] = target: Torsin-1A (Homo sapiens) (UniProt O14656); assay: small-molecule binders of mutant TOR1A in lysate, primary screen, cell lysate, small-molecule microarray, COS7 lysate, 635/667 nm fluorescence (AID 1150); settings: COS7 hTOR1A mutant lysate, 635 nm fluorescence, higher = more signal;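 further: score pools 667 nm emission and signal to noise measuring lysate protein binding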
[19] = tested on: Sonic hedgehog protein (Shh); assay: small-molecule binders of Shh protein, primary screen, biochemical, small-molecule microarray, 635/667 nm fluorescence (AID 1151); settings: small-molecule microarray binding, 635 nm fluorescence; higher = more signal;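 further: Shh protein binding to compounds spotted on small-molecule microarray slides; score combines spot fluorescence intensity with signal-to-noise across triplicate slides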

| SMILES | composite z-score [1] | composite z-score [2] | composite z-score [3] | composite z-score [4] | composite z-score [5] | composite z-score [6] | z-score [7] | composite z-score (Lefty1) | composite z-score [8] | z-score [9] | composite z-score [10] | z-score [11] | z-score [12] | z-score [13] | z-score [14] | composite z-score [15] | composite z-score [16] | composite z-score (Torsin-1A (Homo sapiens) [17]) | composite z-score (Torsin-1A (Homo sapiens) [18]) | composite z-score [19] |
| --- | --- | --- | --- | --- | --- | --- | --- | --- | --- | --- | --- | --- | --- | --- | --- | --- | --- | --- | --- | --- |
| C[n+]1ccc(CCCO)cc1 | -0.278 | -1.41 | -0.526 | -1.48 | 1.37 | 1.44 | -0.195 | 1.36 | -0.72 | 0.246 (inactive) | 0.749 | -0.0513 (inactive) | -0.601 (inactive) | 0.182 (inactive) | 0.58 (inactive) | -0.902 | 0.196 | -0.653 | -0.0965 | 2.16 |
| COc1c(C)cc(-c2cc3c(c(-c4ccccc4)n2)[Si](C(C)C)(C(C)C)OC3)cc1C | 0.188 | -0.892 | -0.353 | 0.363 | 0.134 | 0.514 | 0.439 | -0.135 | 0.245 | 0.411 (inactive) | 0.0775 | 0.109 (inactive) | -0.661 (inactive) | -0.491 (inactive) | -0.478 (inactive) | 0.657 | -0.0313 | 0.124 | -0.402 | 0.513 |
| COC(=O)[C@]1(CCS(=O)(=O)c2ccccc2)N=C(c2ccc(OCCCO)cc2)O[C@@H]1c1ccccc1CN=[N+]=[N-] | 1.15 | 1.23 | 1.34 | 0.954 | 1.35 | 0.807 | 0.332 | 0.293 | 0.528 | -0.587 (inactive) | 0.419 | -4.23 (inactive) | -0.32 (inactive) | 1.73 (inactive) | -1.37 (inactive) | 0.379 | 0.0655 | 1.33 | 0.69 | 0.738 |
| CC(=O)n1cc(C(O)C2C=CC3C(=O)N(Cc4ccccc4)C(=O)C3N2n2cnnc2)c2ccccc21 (stereo not given) | 0.483 | 0.0022 | 0.418 | 0.948 | 0.0251 | -0.465 | -0.463 | 0.204 | 0.505 | 0.702 (inactive) | 0.363 | 0.276 (inactive) | 1.3 (inactive) | 0.631 (inactive) | -0.696 (inactive) | 1.05 | -0.152 | -0.466 | -0.0022 | 0.204 |
| CCOC(=O)[C@H]1C/C=C/C[C@H](C(=O)OCC)C(=O)O[C@H]2[C@@H](OC)O[C@H](CO)[C@@H](OC(=O)Nc3ccc(OC)cc3)[C@@H]2OC1=O | 1.96 | 1.16 | 0.768 | 0.369 | 1.16 | 0.741 | 2.61 | 0.636 | 0.648 | -2.06 (inactive) | 0.314 | -3.41 (inactive) | 0.29 (inactive) | 0.484 (inactive) | 0.106 (inactive) | 0.355 | 0.134 | 0.494 | 1.64 | 0.733 |
| CN(C)CCCCNC(=O)[C@H]1C[C@H]2C(=O)N3CCC[C@H]3C(=O)N2[C@H]1c1ccc(O)cc1 | -0.268 | -1.6 | -0.401 | -1.05 | 0.443 | -1.01 | -0.983 | -0.428 | -0.534 | 0.501 (inactive) | -1 | -2.49 (inactive) | -1.5 (inactive) | -0.667 (inactive) | -0.942 (inactive) | -1.34 | -0.643 | -1.3 | -1.04 | -0.229 |
| CCOC(=O)C1=CC[C@@H](c2ccccc2)N(S(=O)(=O)c2ccc(C)cc2)C1 | -0.416 | 0.968 | 0.478 | -0.364 | 0.736 | -0.103 | 0.747 | -0.34 | 0.564 | 0.731 (inactive) | 0.0639 | -2.28 (inactive) | 0.84 (inactive) | 0.229 (inactive) | 0.368 (inactive) | 0.342 | 0.0633 | 0.303 | 0.17 | -0.474 |
| C=CC[C@]12N=C(c3ccc(OCCCO)cc3)O[C@H]1c1ccccc1N(C)C2=O | 2.7 | 1.2 | 1.37 | 0.325 | 1.46 | 0.837 | -0.829 | 0.501 | 0.675 | -7.68 (inactive) | 0.305 | -4.59 (inactive) | -1.2 (inactive) | 0.549 (inactive) | -1.18 (inactive) | -0.283 | 0.435 | -0.0323 | 0.468 | 1.28 |
| C=CCN1C(=O)[C@@]2(O[C@@H](CCO)[C@H]([Si](C)(C)c3ccc(OC)cc3)[C@H]2C)c2cc(N3C(=O)c4ccccc4Oc4ccccc43)ccc21 | 0.939 | 0.551 | 0.17 | 0.485 | 0.144 | 0.675 | 0.00401 | 0.24 | 0.615 | -1.49 (inactive) | 0.485 | -7.93 (inactive) | -1.4 (inactive) | 18.4 (active) | -3.87 (inactive) | 0.031 | -0.102 | -0.331 | -0.0355 | 0.23 |
| C=C(CCCC)C(=O)CC[C@@H](OC(=O)c1ccccc1-c1ccccc1C(=O)O)c1cccc(OCCO)c1 | -0.0724 | 0.53 | 0.113 | 0.834 | 1.43 | 1.56 | 0.317 | 1.68 | -0.0168 | -2.33 (inactive) | 0.137 | -0.854 (inactive) | 0.194 (inactive) | 3.31 (inactive) | 8.69 (active) | -0.6 | -0.231 | 0.604 | 0.561 | 1.68 |

From PubChem BioAssay
